Measured values reported in ChEMBL document CHEMBL3988442, “University of Dundee, Small-Polar-MMV Screening Library” (2021).
Screen size: about 53,000 compounds; about 900 (1.7%) showed an effect of 50% or more. The sample holds strong results, similar compounds and a random draw of the others, so the mix is not that of the screen.

What follows are molecules tested on Mycobacterium tuberculosis (assay: Cornell - Phenotypic assay to identify agents that inhibit growth of Mycobacterium tuberculosis). Details: 10 mM as filed; unlikely as a test dose.
Format: functional
Parameters: scale not given: direction of the effect not stated beside the values

Compound | Percent Effect [%]
CCOc1ccccc1CN(C)C(=O)CN1C(=O)OC[C@@H]1C(C)C | -25.38
O=C(NCCCOCC1CCCO1)c1cccnc1N1CCCC1 (stereo not drawn) | 105.2
CCn1cc2c(n1)C(COC)CN(C(=O)c1ccccn1)C2 (stereo not drawn) | 22.8
COC(=O)[C@H](CCSC)NC(=O)Cn1ccc2c(Cl)cccc21 | 106.6
CS(=O)(=O)N1CCCCCC1c1cc(-c2ccc(F)cc2)no1 (stereo not drawn) | 7
CCc1noc(C(C)N2CCc3c(ncn3C3CC3)C2)n1 (stereo not drawn) | -20.08
O=C(NC1CCN(Cc2cccc3c2OCCO3)CC1)c1cccs1 | -12.52
CCOc1cccc2c1OCC(C(=O)NS(=O)(=O)c1c(C)noc1C)=C2 | 106
CCN1CC(CN(C)c2cc(C)nc(N)n2)Oc2ccccc21 (stereo not drawn) | 100.1
CCN(C)c1ncnc2c1CCN(S(=O)(=O)c1ccccc1)CC2.O=C(O)C(F)(F)F | 2.965
Cc1cc(C)n(-c2cncc(NCCNC(=O)C(C)C)n2)n1 | 10.14
CCNC(=O)[C@@H]1C[C@@H](NC(=O)c2cc(C)on2)CN1Cc1ccccn1 | -5.653
C[C@@H]1CN(C(=O)c2cc(COc3ccc4c(c3)OCO4)[nH]n2)C[C@H](C)O1 | 3.14
CCCC(=O)N(CCCN1CCOCC1)c1nc2c(F)cccc2s1.Cl | 7.328
O=c1n(Cc2ccc(F)cc2)nc2ncccn12 | -16.62
O=C(CCn1cc(Cl)cn1)N1CCN(CC2CC2)[C@@H]2CS(=O)(=O)C[C@@H]21 | -27.81
COc1ccc(OC)c(C2CC(=O)Nc3nc(N4CCOCC4)sc32)c1 (stereo not drawn) | 77.37
CC(C)c1cc(C(=O)N[C@@H]2CC[C@@H](Oc3ccccc3)[C@@H]2O)on1 | 75.51
CCc1ccccc1NCc1nc2[nH]c(C)c(C)c(=O)n2n1 | -10.14
O=C(Cn1ncc2c(c1=O)CCCCC2)Nc1cccc2[nH]ccc12 | 32.47
COc1ccccc1NCc1cscn1.Cl | 16.2
Cc1cc(C)c(CNC(=O)NCC(O)c2ccccc2F)c(=O)[nH]1 (stereo not drawn) | -14.22
Cn1ccnc1CN1CCC2(CCC(=O)N2CCN2CCCC2)CC1.O=C(O)C(F)(F)F.O=C(O)C(F)(F)F | 19.98
Cc1ncc(-c2ccccn2)c(CCNC(=O)C2CCCC2)n1 | -18.28

Compound | Percent Effect [%]
CN1CCCCCC1C(=O)NCCCn1ncc2ccccc21 (stereo not drawn) | 28.62
Cc1cc(N2CCOCC2)ccc1NC(C)c1nc(C(C)(C)C)no1 (stereo not drawn) | 76.4
CN1CCN([C@@H]2CN(C(=O)c3cc4cccc(F)c4[nH]3)C[C@H]2O)CC1 | 38.63
Cc1cnc(C)c(N2CCC(C(=O)O)(n3ccc(C(C)(C)C)n3)CC2)n1 | 5.905
CN(C)S(=O)(=O)c1ccc(CNc2ccc(Cl)cn2)cc1 | 63.29
Cc1cc(=O)[nH]c(-n2nc(C)c(CCC(=O)NCc3cccs3)c2C)n1 | 13.95
O=C(O)C(F)(F)F.O=C1Nc2ccccc2C12CCN(Cc1nccs1)CC2 | -8.416
CC1CCN(c2ccc(C(=O)N3CCCC3c3nncn3C)cn2)CC1 (stereo not drawn) | -18.06
Cc1c(-c2cc(C(F)(F)F)nc(N3CCC(N)CC3)n2)cnn1C | 2.397
Cc1nc(C)n(CCC(=O)NCC2CCCOC2)n1 (stereo not drawn) | 20.26
NCc1cn(-c2ccccc2C(=O)NCc2ccccc2Cl)cn1 | -8.218
Cn1c(NCc2ccc(C(N)=O)cc2)nc2cc(Cl)ccc21 | 60.39
O=C(c1cccc2[nH]ncc12)N1CCCC1c1noc(C2CC2)n1 (stereo not drawn) | 0.6634
CNC(=O)CN1CCN(C(=O)Nc2ccc(Cl)cc2F)CC1 | -7.252
COCC(=O)Nc1nccn1Cc1ccc(Br)cc1 | 26.85
CCCc1nc2c(c(C)c(C)n2Cc2cccnc2)c(N)c1CC | 0.8008
COc1ccc(N(c2ccccc2)c2ccc(C(=O)O)s2)cc1 | 73.26
COC(=O)CC(c1ccc(OC)c(OC)c1OC)c1c(O)n[nH]c1C (stereo not drawn) | 39.76
COC(=O)c1ccoc1CN(C)CC(=O)NC1CC1 | 9.025
N#Cc1ccc(N2CCC(OCCc3ccccc3)CC2)nc1 | 51.1
Oc1ccc(Cl)cc1CNCc1cccc(C(F)(F)F)c1 | 70.21
Cc1c(C(=O)N2CCN(c3ncccn3)CC2)n(C)c2ccc(Cl)cc12 | 45.95
Cn1ccc2c(-c3cc(N4CCCCC4)ncn3)ccnc21 | -7.071
CC(C)Oc1ccccc1C1CC(=O)Nc2nc(N3CCOCC3)sc21 (stereo not drawn) | 106.3

Compound | Percent Effect [%]
Oc1ccc(Cl)cc1CNCc1ccccc1Cl | 26.21
CCOc1cccc(CCNC(=O)Cc2ccn[nH]2)n1 | -3.182
CCc1onc(C)c1C(=O)N1CCC(c2cc3ncccc3cn2)CC1 | -10.62
Cc1nc(C)n(C2CCCN(C(=O)Cc3ccc4c(c3)CCC4)C2)n1 (stereo not drawn) | 13.58
O=c1c2cc3c(cc2nnn1Cc1cccc(F)c1)OCCO3 | -9.384
COc1ccc(-c2nc(CN3CC(n4cc(C)cn4)C3)no2)cc1 | 55
CN(C)C(CNC(=O)c1cccc(C(N)=O)c1)c1ccccc1Cl (stereo not drawn) | -40.94
Nc1nnc(SCC(=O)c2cc3c(cc2Cl)NC(=O)C3)s1 | 9.185
CCn1ccnc1CN(C)C(C(=O)O)c1ccc(C(C)(C)C#N)cc1 (stereo not drawn) | -8.491
Cc1ccc(-c2cc(N)c(=O)n(CC(=O)NC3CCCC3)n2)s1 | -35.82
COc1ccc(CNC(=O)CNc2cc3c(cc2Cl)OCCO3)cc1 | -25.81
COc1ccc(-n2cc(CCO)cn2)cc1C | 105.1
CC(C)CCc1n[nH]c(C(=O)O)c1I | 42.63
O=C(c1cnc(-c2cccnc2)nc1)N1CCSCC1 | -5.308
CC(C)COCCC(=O)Nc1ccc2oc(=O)n(CCN(C)C)c2c1 | -58.21
Cc1c(Cl)cccc1NC(=O)N1CCN(Cc2ccccn2)CC1 | 28.2
Cn1ncc2c1NC(=O)CC2c1c(F)cccc1Cl (stereo not drawn) | 13.6
CCc1sc(-c2nnc(CNCCn3cccn3)o2)cc1C | -21.28
O=C1CC(N2CCN(c3ccccc3O)CC2)C(=O)N1Cc1cccs1 (stereo not drawn) | 63.35
O=C(Nc1ccnc(OC2CCOC2)c1)c1ccc(F)cc1Cl (stereo not drawn) | 1.296
Cc1cccc(OCC(O)CNCc2c(C)nn(C)c2N(C)C)c1 (stereo not drawn) | 33.74
Cc1ccc(CN2CC[C@@H]3[C@@H]2CCN3C(=O)Cc2cccs2)o1.O=C(O)C(F)(F)F | 2.395
CCCc1ccc(OC23CCCN(CC2)C3)c(OC)c1 (stereo not drawn) | 51.62
Cc1ccc(OCCN2CCC(c3nc(C)n4c(C)csc34)CC2)cc1 | 54.47

Compound | Percent Effect [%]
NC(=O)C1CCN(c2nccc(-c3c[nH]nc3C3CCCCC3)n2)CC1 | 12.19
Cn1nc(Br)c2c(NCCCS(N)(=O)=O)ncnc21 | 24.15
COc1nn(C)c2c1CCCN(C(=O)c1cc[nH]n1)C2 | 12.29
CC(C)CC(=O)N1CC[C@H]2C[C@H](c3nccs3)O[C@@H]2C1 | 29.2
Cc1cc(N2CCC(Cc3ccccc3)CC2)ncn1 | 22.55
O=C(C1=CCCC1)N1C[C@@H]2COC[C@]2(COCc2ccncc2)C1 | -20.46
O=C(NCCN1CCNC1=O)c1cc(-c2ccc(O)cc2)n[nH]1 | 15.58
Cc1nc(CN2CCC(N(C)Cc3nnc(C4CC4)n3C)C2)cs1 (stereo not drawn) | 55.81
O=C(NCCCO)Nc1cnc2cc(Cl)ccc2c1O | 81.69
NC1(c2nc(-c3cccs3)cc(=O)[nH]2)CCCC1 | -47.24
Cc1cc(S(=O)(=O)N2CCCc3cc(Br)ccc32)sc1C(=O)O | 32.41
CSc1ccc(C)c(C(=O)Nc2c(C(N)=O)n[nH]c2C)c1 | -17.81
Cc1ccc2c(n1)N(Cc1cccnc1)CCN(C(=O)C1CC=CC1)C2 | 30.61
Cc1nn(C)c2nc(-c3ccccn3)nc(NC[C@@H]3CCCO3)c12 | 21.74
O=C1CN([C@@H]2CC[C@@H](NS(=O)(=O)c3ccccc3)[C@H]2O)CCN1 | 55.41
Cc1cc(NC(=O)N2CCOC(C(N)=O)C2)ccc1Br (stereo not drawn) | 15.45
CNC(=O)Cn1c(-c2ccco2)nn(-c2ccccc2OC)c1=O | -0.5787
CCOc1cccc2c1OCC(C(=O)NS(=O)(=O)c1ccc(Cl)s1)=C2 | 9.699
O=C1NCC2(CCCN(c3ncnc4c3CCC4)CC2)O1 (stereo not drawn) | 11.26
CC1(C)CC(=O)c2cnc3nc(N4CCCC4)[nH]c(=O)c3c2C1 | 23.1
COC(=O)C1CCN(C(=O)c2ccc(N(C)S(C)(=O)=O)c(C)c2)CC1 | -22.29
